Records with an inconclusive call do not appear. Active and inactive are the calls of the source. How the source made its calls: active means hit-call score of the fitted dose curve at least 0.9, where 1 is the maximum; inconclusive means response in the unintended direction; inactive means score below 0.9.

One may read the AC50 as the concentration giving half of the maximal activity seen.

human Microtubule Affinity Regulating Kinase 1 (MARK1), MARK1 (gene 4139), sequence (Q9P0L2 whole entry, looked up): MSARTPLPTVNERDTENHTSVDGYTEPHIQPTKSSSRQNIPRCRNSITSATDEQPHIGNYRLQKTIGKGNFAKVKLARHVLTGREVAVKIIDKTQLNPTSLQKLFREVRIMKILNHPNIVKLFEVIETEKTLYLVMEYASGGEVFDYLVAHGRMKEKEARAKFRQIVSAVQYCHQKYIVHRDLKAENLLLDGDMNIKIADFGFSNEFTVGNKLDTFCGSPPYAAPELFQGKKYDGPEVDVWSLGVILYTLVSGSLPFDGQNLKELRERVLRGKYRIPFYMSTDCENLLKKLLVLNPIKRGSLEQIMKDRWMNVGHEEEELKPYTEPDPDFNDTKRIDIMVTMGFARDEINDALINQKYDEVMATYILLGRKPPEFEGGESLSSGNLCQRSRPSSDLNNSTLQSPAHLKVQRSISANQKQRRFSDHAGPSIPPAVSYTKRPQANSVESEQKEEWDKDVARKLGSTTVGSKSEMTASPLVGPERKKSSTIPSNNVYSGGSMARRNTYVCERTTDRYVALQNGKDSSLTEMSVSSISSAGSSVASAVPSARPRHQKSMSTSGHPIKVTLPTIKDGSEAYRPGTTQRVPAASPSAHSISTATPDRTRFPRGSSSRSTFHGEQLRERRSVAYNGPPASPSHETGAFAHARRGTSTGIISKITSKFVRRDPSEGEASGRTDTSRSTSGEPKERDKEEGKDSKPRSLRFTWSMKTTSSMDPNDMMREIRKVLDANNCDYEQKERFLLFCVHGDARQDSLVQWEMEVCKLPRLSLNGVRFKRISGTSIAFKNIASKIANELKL

The experiment deals with human Microtubule Affinity Regulating Kinase 1 (MARK1), MARK1 (gene 4139) (UniProt Q9P0L2). Description: NVS_ENZ_hMARK1: NovaScreen (NVS) Enzymatic Assay for human Microtubule Affinity Regulating Kinase 1 (MARK1). The protocol:
NVS_ENZ_hMARK1 is a biochemical, single-readout assay that uses extracted gene-proteins in a cell-free assay. Measurements were taken 1 hour after chemical dosing in a 384-well plate.NVS_ENZ_hMARK1 is one of one assay component(s) measured or calculated from the NVS_ENZ_hMARK1 assay. It is designed to make measurements of enzyme activity, a form of enzyme reporter, as detected with fluorescence intensity signals by Fluorescence and electrophoretic mobility shift technology.Data from the assay component NVS_ENZ_hMARK1 was analyzed into 1 assay endpoint. This assay endpoint, NVS_ENZ_hMARK1, was analyzed in the positive analysis fitting direction relative to DMSO as the negative control and baseline of activity. Using a type of enzyme reporter, loss-of-signal activity can be used to understand changes in the enzymatic activity as they relate to the gene MARK1. Furthermore, this assay endpoint can be referred to as a primary readout, because this assay has produced multiple assay endpoints where this one serves a enzymatic activity function. To generalize the intended target to other relatable targets, this assay endpoint is annotated to the kinase intended target family, where the subfamily is serine/threonine kinase.
Binding assays used specific radioligands (tritiated, iodinated) with non-radioactive competitive displacement ligands in agonist or antagonist protocols (as indicated) and various reference compounds and inhibitors to titrate specific binding to receptors and transporters. Most enzyme assays (CYPs, kinases, phosphatases, proteases, HDACs) used recombinant protein and specific substrates (fluorescence mostly, some colorimetric and radioactive) and inhibitors, followed by a biochemical separation of substrate and product. All assays for the biochemical HTS were initially run in duplicate at a single concentration (10 uM for CYP450 assays and 25 uM for all others). Assay-chemical combinations meeting a pre-defined threshold (e.g., 30% inhibition and other criteria defined below) were then run in singleton concentration-response format with maximum concentration of 20 uM for CYPs and 50 uM for all others. Each assay was run with positive and negative controls, and concurrent controls on every plate. The follow-up (secondary) screen tested active chemical-pairs in concentration series, as well as a few additional assays not tested in the primary screen, some selected negative inactives, and several cases re-run in the concentration series for confirmatory purposes.
Regarding `S=C(S)NCCNC(=S)S.[Mn+2].[S-]C([S-])=NCCN=C([S-])[S-].[Zn+2]`, the concentration at half-maximal activity (AC50) was 1380 nM (active).

Regarding `O=C(Nc1ccc([N+](=O)[O-])cc1Cl)c1cc(Cl)ccc1O`, the compound was called inactive.

In the case of `S=C([S-])NCCNC(=S)[S-].[Mn+2]`, the concentration at half-maximal activity (AC50) was 406 nM (active). The same measure, in the same setting: as for `O=C(O)C1(C(=O)Nc2ccc(Cl)cc2Cl)CC1`, the figure is 7850 nM (active).

The record behind these values is PubChem BioAssay AID2283179 (EPA ToxCast).
